Laboratory results as given in PubChem BioAssay (EPA / NIEHS).
Records with an inconclusive call do not appear. Active and inactive are the calls of the source. How the source made its calls, unless noted: active means hit-call score of the fitted dose curve at least 0.9, where 1 is the maximum; inconclusive means response in the unintended direction; inactive means score below 0.9.

What was measured:
[1] = ATG_VDRE_CIS: Attagene CIS-FACTORIAL HepG2 Assay for human Vitamin D Receptor Element (VDRE) (AID 2282968; active means hit-call score of the fitted dose curve at least 0.9, where 1 is the maximum; inactive means score below 0.9); settings: HepG2 VDRE cis-reporter transcription, actives raise or lower the signal
Procedure, shortened: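 Transfected HepG2 reporter cells, chemical treatment 24 h. RNA isolated, cDNA amplified with reporter-specific primers, products analysed by capillary electrophoresis. Endpoint fitted in both directions versus DMSO.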

[2] = target: Nuclear receptor subfamily 1 group I member 3 (Homo sapiens) (UniProt Q14994); experiment: ATG_CAR_TRANS: Attagene TRANS-FACTORIAL HepG2 Assay for human Constitutive Androstane Receptor (CAR) (AID 2282969); settings: HepG2 Attagene TRANS-FACTORIAL CAR reporter;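 further: activators raise reporter mRNA above DMSO so AC50 marks induction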
Procedure, shortened: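 Steps: transient transfection of HepG2 with multiple GAL4-UAS reporter units; 24 h compound incubation; RNA isolation, RT-PCR, 6-FAM primer extension, HpaI digest; capillary electrophoresis. Gain-of-signal relative to DMSO negative control.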

[3] = target: Steroid hormone receptor ERR1 (Homo sapiens) (UniProt P11474); experiment: ATG_ERRa_TRANS: Attagene TRANS-FACTORIAL HepG2 Assay for human Estrogen-Related Receptor alpha (ERRa) (AID 2282971); settings: HepG2 Attagene TRANS reporter, ERRa transactivation
Procedure, shortened: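 Signal gain relative to DMSO for an ERRa-Gal4 chimeric receptor, read as reporter mRNA by RT-PCR/capillary electrophoresis. Human HepG2 liver cells, transient multiplex reporter transfection, 24 h chemical exposure.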

[4] = target: X-box-binding protein 1 (Homo sapiens) (UniProt P17861); experiment: ATG_Xbp1_CIS: Attagene CIS-FACTORIAL HepG2 Assay for human X-box Binding Protein 1 (XBP1) (AID 2282972; active means hit-call score of the fitted dose curve at least 0.9, where 1 is the maximum; inactive means score below 0.9); settings: HepG2 XBP1 cis-element reporter, Attagene multiplex; actives raise or lower the signal
Procedure, shortened: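 Multiplexed cis-reporter readout in transfected HepG2 liver cells. Exposure lasted 24 hours. Activity in either direction was fitted against DMSO as negative control and baseline.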

[5] = target: Estrogen-related receptor gamma (Homo sapiens) (UniProt P62508); experiment: ATG_ERRg_TRANS: Attagene TRANS-FACTORIAL HepG2 Assay for human Estrogen-Related Receptor gamma (ERRg) (AID 2282977); settings: HepG2 Attagene TRANS reporter, ERRg transactivation;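 further: hits increase reporter signal over DMSO so potencies reflect activators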
Procedure, shortened: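 Exogenous NR-Gal4 chimera activity was assessed in HepG2 cells bearing transfected GAL4-UAS reporters. After 24 h dosing, total RNA underwent RT-PCR, fluorescent primer extension and HpaI digestion before capillary electrophoresis, with gain of signal scored against DMSO.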

[6] = target: Glucocorticoid receptor (Homo sapiens) (UniProt P04150); experiment: ATG_GR_TRANS: Attagene TRANS-FACTORIAL HepG2 Assay for human Glucocorticoid Receptor (GR) (AID 2282978); settings: HepG2 Attagene TRANS GR reporter, mRNA transcription;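 further: activators score as hits since higher reporter transcript over DMSO is fitted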
Procedure, shortened: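 Readout is reporter transcript from a chimeric GR-Gal4 acting on GAL4-UAS in transfected human HepG2 liver cells after 24 h exposure, quantified by RT-PCR and capillary electrophoresis. Activation fitted upward against DMSO.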

[7] = target: Bile acid receptor (Homo sapiens) (UniProt Q96RI1); experiment: ATG_FXR_TRANS: Attagene TRANS-FACTORIAL HepG2 Assay for Farnesoid X Receptor (FXR) (AID 2282979); settings: HepG2 Attagene TRANS FXR-GAL4 reporter transcription;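 further: hits raise reporter mRNA above DMSO so AC50 marks FXR activation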
Procedure, shortened: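 After 24 h chemical treatment of transfected HepG2 cells, GAL4-UAS reporter transcripts driven by an exogenous FXR-GAL4 fusion were measured by RT-PCR and capillary electrophoresis. Increases over DMSO were fitted.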

[8] = target: Oxysterols receptor LXR-beta (Homo sapiens) (UniProt P55055); experiment: ATG_LXRb_TRANS: Attagene TRANS-FACTORIAL HepG2 Assay for human Liver X Receptor beta (LXRb) (AID 2282981); settings: HepG2 Attagene TRANS GAL4-LXRb reporter, mRNA
Procedure, shortened: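 Liver-derived HepG2 cells transfected with Gal4-responsive reporters were dosed for 24 h. Activation was scored as rise in reporter mRNA, by RT-PCR and capillary electrophoresis, above DMSO baseline.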

[9] = ATG_M_06_TRANS: Attagene TRANS-FACTORIAL HepG2 Assay for M06 Transcription Factor (Internal Marker) (AID 2282983); settings: HepG2 Attagene TRANS M06 internal marker reporter;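 further: reporter transcript level by RT-PCR then capillary electrophoresis fluorescence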
Procedure, shortened: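 Multi-reporter-transfected HepG2, 24 h treatment; reporter transcripts quantified via RT-PCR, primer-extension labelling and CE. DMSO-normalized gain-of-signal fit.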

[10] = ATG_M_32_TRANS: Attagene TRANS-FACTORIAL HepG2 Assay for M32 Transcription Factor (Internal Marker) (AID 2282984); settings: HepG2 Attagene TRANS M32 internal marker reporter;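 further: transcript level of a background control reporter unit measured by RT-PCR and capillary electrophoresis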
Procedure, shortened: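 Fluorescence-detected mRNA induction, HepG2 liver cells, 24 h after dosing. Multiple GAL4-UAS reporter units introduced by transient transfection; background-control endpoint analysed for gain of signal against DMSO.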

[11] = target: Transcriptional activator Myb (Homo sapiens) (UniProt P10242); experiment: ATG_Myb_CIS: Attagene CIS-FACTORIAL HepG2 Assay for human Myeloblastosis (Myb) Proto-Oncogene Transcription Factor (AID 2282986; active means hit-call score of the fitted dose curve at least 0.9, where 1 is the maximum; inactive means score below 0.9); settings: HepG2 Attagene CIS-FACTORIAL Myb reporter transcription; actives raise or lower the signal
Procedure, shortened: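 Reporter mRNA is quantified by RT-PCR and capillary electrophoresis 24 h after dosing HepG2 cells transfected with cis-regulated reporter units, which track endogenous transcription factor activity. Gain and loss of signal are fitted versus DMSO baseline.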

[12] = target: Nuclear respiratory factor 1 (Homo sapiens) (UniProt Q16656); experiment: ATG_NRF1_CIS: Attagene CIS-FACTORIAL HepG2 Assay for human Nuclear Respiratory Factor 1 (NRF1) Orphan Gene (AID 2282987; active means hit-call score of the fitted dose curve at least 0.9, where 1 is the maximum; inactive means score below 0.9); settings: HepG2 NRF1 cis-element reporter, Attagene multiplex; actives raise or lower the signal
Procedure, shortened: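 Endogenous NRF1-driven reporter transcription in transfected HepG2 cells after 24 h treatment. Readout: RT-PCR products, 6-FAM labelled and resolved by capillary electrophoresis; changes fitted both directions relative to DMSO.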

[13] = ATG_TGFb_CIS: Attagene CIS-FACTORIAL HepG2 Assay for human Transforming Growth Factor (TGF) (AID 2282967; active means hit-call score of the fitted dose curve at least 0.9, where 1 is the maximum; inactive means score below 0.9); settings: HepG2 Attagene CIS TGFb reporter, mRNA transcription; actives raise or lower the signal
Procedure, shortened: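 Readout: fluorescently labeled reporter cDNA fragments resolved by capillary electrophoresis after RT-PCR. Transfected HepG2 cells dosed for 24 h; endogenous TF activity at TGFB1-linked cis element; gain or loss fitted relative to DMSO.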

[14] = ATG_M_19_TRANS: Attagene TRANS-FACTORIAL HepG2 Assay for M19 Transcription Factor (Internal Marker) (AID 2282974); settings: HepG2 Attagene TRANS-FACTORIAL M19 internal marker reporter
Procedure, shortened: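 Background-control readout: after 24 h chemical exposure of transfected HepG2 carrying GAL4-driven reporter units, RNA was reverse-transcribed, amplified, fluorescently labeled and sized by capillary electrophoresis; gain-of-signal fit against DMSO.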

[15] = ATG_GAL4_TRANS: Attagene TRANS-FACTORIAL HepG2 Assay for GAL4 (Internal Marker) (AID 2282976); settings: HepG2 Attagene TRANS GAL4 internal marker reporter
Procedure, shortened: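 Liver HepG2 line bearing multiplexed GAL4-UAS reporter constructs; 24 h chemical treatment. Transcripts were quantified as fluorescent fragments on capillary electrophoresis after RT-PCR and HpaI cut, with activity fitted upward from DMSO.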

[16] = target: Oxysterols receptor LXR-alpha (Homo sapiens) (UniProt Q13133); experiment: ATG_LXRa_TRANS: Attagene TRANS-FACTORIAL HepG2 Assay for human Liver X Receptor alpha (LXRa) (AID 2282980); settings: HepG2 Attagene TRANS reporter, LXRa transactivation
Procedure, shortened: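 In this multiplexed TRANS system, compounds act on HepG2 cells carrying GAL4-UAS reporter units and a receptor-GAL4 fusion for 24 h. Induced reporter RNA is amplified, fluorescently labelled and sized by capillary electrophoresis, with DMSO as baseline.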

[17] = target: Hepatocyte nuclear factor 4-alpha (Homo sapiens) (UniProt P41235); experiment: ATG_HNF4a_TRANS: Attagene TRANS-FACTORIAL HepG2 Assay for human Hepatocyte Nuclear Factor 4 alpha (HNF4a) (AID 2282982); settings: HepG2 HNF4a transactivation reporter, mRNA readout
Procedure, shortened: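 Using HepG2 liver cells transfected with GAL4-UAS reporter units, chemical-induced mRNA increases were assessed after 24 hours. Fluorescent RT-PCR fragments were separated by capillary electrophoresis and compared with DMSO negative controls.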

[18] = target: Nuclear receptor subfamily 4 group A member 2 (Homo sapiens) (UniProt P43354); experiment: ATG_NURR1_TRANS: Attagene TRANS-FACTORIAL HepG2 Assay for human Nuclear Receptor Related Protein 1 (NURR1) (AID 2282985); settings: HepG2 Attagene TRANS reporter, mRNA readout
Procedure, shortened: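 Chimeric NR-Gal4 proteins were expressed in human HepG2 cells bearing GAL4-UAS reporter units, and induced reporter mRNA was quantified 24 h post-dosing by RT-PCR and capillary electrophoresis.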

Chain of Bile acid receptor (Homo sapiens) (Q96RI1 whole entry, looked up, the tested form may be a part): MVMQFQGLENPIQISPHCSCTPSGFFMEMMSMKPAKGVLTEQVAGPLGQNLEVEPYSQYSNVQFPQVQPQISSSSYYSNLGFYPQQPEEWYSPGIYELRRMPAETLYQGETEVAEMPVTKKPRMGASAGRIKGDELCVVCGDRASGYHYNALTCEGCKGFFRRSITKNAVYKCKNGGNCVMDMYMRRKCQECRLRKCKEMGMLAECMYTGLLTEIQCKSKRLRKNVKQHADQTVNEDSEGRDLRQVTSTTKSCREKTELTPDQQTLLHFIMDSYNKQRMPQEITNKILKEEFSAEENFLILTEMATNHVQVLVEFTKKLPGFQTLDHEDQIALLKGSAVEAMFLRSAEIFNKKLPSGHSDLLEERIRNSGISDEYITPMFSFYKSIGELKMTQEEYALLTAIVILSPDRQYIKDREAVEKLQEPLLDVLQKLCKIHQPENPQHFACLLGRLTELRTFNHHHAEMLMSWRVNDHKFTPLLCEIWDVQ
Chain of Hepatocyte nuclear factor 4-alpha (Homo sapiens) (P41235 whole entry, looked up, the tested form may be a part): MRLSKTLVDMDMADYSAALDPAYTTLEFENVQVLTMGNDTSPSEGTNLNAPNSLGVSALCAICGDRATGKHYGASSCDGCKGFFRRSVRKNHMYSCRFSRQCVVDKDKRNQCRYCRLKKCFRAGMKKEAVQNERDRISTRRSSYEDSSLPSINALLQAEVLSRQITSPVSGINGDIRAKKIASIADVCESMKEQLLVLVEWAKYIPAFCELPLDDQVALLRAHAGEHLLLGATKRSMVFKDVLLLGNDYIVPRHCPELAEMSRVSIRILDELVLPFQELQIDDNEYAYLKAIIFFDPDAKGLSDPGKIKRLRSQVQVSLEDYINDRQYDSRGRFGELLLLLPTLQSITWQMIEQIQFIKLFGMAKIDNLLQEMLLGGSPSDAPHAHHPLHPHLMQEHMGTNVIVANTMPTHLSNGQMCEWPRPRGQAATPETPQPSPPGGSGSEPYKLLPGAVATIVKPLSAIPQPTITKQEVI
Chain of Glucocorticoid receptor (Homo sapiens) (P04150 whole entry, looked up, the tested form may be a part): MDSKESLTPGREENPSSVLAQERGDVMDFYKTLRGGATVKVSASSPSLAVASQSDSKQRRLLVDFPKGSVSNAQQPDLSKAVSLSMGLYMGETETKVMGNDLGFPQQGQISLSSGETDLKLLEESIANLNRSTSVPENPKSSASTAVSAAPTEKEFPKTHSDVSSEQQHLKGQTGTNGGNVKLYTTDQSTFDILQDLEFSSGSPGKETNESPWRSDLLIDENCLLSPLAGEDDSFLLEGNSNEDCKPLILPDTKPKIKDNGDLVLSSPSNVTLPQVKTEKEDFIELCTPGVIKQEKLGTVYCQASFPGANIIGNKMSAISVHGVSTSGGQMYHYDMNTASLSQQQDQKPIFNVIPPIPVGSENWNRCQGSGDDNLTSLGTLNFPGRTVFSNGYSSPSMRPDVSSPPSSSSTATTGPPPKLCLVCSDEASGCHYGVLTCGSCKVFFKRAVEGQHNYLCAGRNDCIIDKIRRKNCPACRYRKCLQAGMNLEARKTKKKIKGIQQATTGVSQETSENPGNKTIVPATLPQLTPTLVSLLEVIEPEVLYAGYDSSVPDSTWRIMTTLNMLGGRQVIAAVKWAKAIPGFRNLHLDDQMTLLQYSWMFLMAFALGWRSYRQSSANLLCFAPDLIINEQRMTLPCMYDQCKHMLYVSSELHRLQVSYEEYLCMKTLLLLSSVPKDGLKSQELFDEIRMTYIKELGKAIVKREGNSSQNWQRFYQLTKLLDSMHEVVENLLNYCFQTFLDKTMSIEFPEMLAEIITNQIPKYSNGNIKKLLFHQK
Chain of Nuclear receptor subfamily 1 group I member 3 (Homo sapiens) (Q14994 whole entry, looked up, the tested form may be a part): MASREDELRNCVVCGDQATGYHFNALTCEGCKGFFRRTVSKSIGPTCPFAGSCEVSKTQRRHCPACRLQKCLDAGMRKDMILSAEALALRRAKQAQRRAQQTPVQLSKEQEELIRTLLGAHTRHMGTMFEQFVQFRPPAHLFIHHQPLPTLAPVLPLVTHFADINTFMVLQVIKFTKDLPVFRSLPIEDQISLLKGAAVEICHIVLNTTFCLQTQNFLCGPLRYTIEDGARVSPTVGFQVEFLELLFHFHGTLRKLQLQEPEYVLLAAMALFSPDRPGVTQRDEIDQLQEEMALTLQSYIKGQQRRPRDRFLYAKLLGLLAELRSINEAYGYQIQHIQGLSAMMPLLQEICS
Chain of X-box-binding protein 1 (Homo sapiens) (P17861 whole entry, looked up): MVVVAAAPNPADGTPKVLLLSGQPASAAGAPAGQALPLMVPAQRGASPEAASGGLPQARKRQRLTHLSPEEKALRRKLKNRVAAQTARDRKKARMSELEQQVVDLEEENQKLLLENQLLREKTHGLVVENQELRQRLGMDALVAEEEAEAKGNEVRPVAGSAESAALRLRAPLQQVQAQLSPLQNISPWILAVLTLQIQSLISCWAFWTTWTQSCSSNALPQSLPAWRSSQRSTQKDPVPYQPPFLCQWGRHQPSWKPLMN
Chain of Transcriptional activator Myb (Homo sapiens) (P10242 whole entry, looked up): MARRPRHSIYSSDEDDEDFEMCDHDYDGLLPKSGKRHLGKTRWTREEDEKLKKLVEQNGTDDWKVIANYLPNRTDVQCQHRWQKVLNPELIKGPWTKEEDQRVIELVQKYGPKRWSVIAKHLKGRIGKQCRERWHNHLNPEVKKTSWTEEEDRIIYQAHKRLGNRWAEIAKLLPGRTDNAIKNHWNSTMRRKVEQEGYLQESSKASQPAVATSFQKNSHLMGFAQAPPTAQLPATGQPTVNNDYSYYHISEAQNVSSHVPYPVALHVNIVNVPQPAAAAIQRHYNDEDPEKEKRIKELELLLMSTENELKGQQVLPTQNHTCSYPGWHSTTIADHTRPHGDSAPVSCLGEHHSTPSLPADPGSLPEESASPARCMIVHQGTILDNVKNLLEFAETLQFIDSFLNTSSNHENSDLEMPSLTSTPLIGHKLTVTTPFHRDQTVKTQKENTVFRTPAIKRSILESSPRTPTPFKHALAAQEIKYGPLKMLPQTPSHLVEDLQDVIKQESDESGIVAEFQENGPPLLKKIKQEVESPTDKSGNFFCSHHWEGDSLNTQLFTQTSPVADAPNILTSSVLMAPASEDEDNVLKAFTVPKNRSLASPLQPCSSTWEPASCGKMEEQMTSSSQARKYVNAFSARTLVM
Chain of Estrogen-related receptor gamma (Homo sapiens) (P62508 whole entry, looked up, the tested form may be a part): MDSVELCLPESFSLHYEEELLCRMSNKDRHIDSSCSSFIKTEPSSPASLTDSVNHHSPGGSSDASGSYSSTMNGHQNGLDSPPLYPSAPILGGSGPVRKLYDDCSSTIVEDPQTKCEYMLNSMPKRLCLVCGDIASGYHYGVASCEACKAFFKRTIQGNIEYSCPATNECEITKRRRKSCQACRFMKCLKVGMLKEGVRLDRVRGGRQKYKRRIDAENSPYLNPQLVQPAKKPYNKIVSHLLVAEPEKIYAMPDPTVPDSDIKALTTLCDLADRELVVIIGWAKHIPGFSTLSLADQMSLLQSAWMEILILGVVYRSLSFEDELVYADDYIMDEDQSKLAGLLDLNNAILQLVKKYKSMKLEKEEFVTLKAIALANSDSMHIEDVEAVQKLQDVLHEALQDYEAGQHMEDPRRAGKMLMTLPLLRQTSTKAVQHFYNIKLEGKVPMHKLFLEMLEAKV
Chain of Nuclear respiratory factor 1 (Homo sapiens) (Q16656 whole entry, looked up): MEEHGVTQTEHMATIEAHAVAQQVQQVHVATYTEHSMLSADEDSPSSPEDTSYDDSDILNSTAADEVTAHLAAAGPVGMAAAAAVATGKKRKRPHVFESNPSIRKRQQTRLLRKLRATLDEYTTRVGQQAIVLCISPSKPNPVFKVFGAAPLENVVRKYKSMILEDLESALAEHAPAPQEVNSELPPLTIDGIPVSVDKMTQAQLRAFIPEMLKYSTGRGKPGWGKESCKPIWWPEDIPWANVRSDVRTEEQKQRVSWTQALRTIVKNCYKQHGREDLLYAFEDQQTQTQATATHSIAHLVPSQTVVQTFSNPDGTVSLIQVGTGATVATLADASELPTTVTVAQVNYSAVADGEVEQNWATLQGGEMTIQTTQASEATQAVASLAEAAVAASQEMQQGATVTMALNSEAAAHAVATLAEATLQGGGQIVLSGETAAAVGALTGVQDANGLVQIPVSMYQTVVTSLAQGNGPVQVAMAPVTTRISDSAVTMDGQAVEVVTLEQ
Chain of Oxysterols receptor LXR-beta (Homo sapiens) (P55055 whole entry, looked up, the tested form may be a part): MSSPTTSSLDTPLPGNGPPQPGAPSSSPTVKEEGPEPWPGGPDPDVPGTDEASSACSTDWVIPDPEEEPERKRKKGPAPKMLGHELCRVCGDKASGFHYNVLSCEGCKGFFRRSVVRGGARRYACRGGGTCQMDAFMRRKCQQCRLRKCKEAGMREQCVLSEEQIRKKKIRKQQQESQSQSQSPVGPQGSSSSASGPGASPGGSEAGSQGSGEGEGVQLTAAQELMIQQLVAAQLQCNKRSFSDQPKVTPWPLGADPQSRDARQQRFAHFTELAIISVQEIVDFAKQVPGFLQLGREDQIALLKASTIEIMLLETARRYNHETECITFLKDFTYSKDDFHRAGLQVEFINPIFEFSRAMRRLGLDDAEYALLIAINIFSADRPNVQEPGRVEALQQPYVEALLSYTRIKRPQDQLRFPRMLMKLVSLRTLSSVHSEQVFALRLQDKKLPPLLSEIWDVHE
Chain of Steroid hormone receptor ERR1 (Homo sapiens) (P11474 whole entry, looked up, the tested form may be a part): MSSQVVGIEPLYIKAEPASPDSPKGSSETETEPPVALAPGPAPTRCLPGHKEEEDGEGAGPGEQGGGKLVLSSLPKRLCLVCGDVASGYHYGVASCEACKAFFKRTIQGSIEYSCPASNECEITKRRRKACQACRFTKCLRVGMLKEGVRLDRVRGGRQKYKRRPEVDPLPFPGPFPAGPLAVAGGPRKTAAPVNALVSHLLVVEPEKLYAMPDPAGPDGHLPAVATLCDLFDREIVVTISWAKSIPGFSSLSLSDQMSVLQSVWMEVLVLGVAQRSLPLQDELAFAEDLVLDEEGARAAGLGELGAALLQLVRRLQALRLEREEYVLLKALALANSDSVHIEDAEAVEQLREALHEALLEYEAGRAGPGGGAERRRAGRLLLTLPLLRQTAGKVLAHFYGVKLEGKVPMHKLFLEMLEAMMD

Row | Structure (SMILES) | outcome [1] | outcome [2] | outcome [3] | outcome [4] | outcome [5] | outcome [6] | outcome [7] | outcome [8] | outcome [9] | outcome [10] | outcome [11] | outcome [12] | outcome [13] | outcome [14] | outcome [15] | outcome [16] | outcome [17] | outcome [18] | AC50 [13] | AC50 [1]
1 | O=C(O)CNc1ccccc1 | inactive | inactive | inactive | inactive | inactive | inactive | inactive | inactive | inactive | inactive | inactive | inactive |  |  |  |  |  |  |  | 
2 | CCC(C)S (stereo not drawn) | inactive | inactive |  | inactive |  | inactive |  | inactive |  | inactive | inactive | inactive | inactive | inactive |  |  |  |  |  | 
3 | CCCCC(CC)COC(=O)c1ccc(O)cc1 (stereo not drawn) | inactive |  |  | inactive |  | inactive | inactive | inactive | inactive | inactive | inactive | inactive | inactive |  | inactive | inactive | inactive | inactive |  | 
4 | CC1(C)C2=CCCC(C)(C)[C@]23CC[C@H]1C3 |  | inactive |  | inactive |  | inactive | inactive | inactive | inactive | inactive | inactive | inactive |  |  |  | inactive |  | inactive | 100 µM (active) | 2 µM (active)
5 | NCC1CCCC(CN)C1 (stereo not drawn) | inactive | inactive | inactive | inactive |  | inactive | inactive | inactive | inactive | inactive | inactive | inactive | inactive |  | inactive |  | inactive | inactive |  | 
6 | COC(C)(C)CCCC(C)CC=O (stereo not drawn) | inactive |  | inactive | inactive | inactive | inactive |  | inactive |  | inactive | inactive | inactive | inactive | inactive |  |  | inactive | inactive |  | 
7 | CCCCCCCCN1CCCC1=O | inactive | inactive |  | inactive |  | inactive | inactive |  | inactive |  | inactive | inactive |  |  |  |  |  |  |  | 
8 | C1CCOC1 | inactive | inactive | inactive | inactive | inactive | inactive | inactive |  | inactive | inactive | inactive | inactive | inactive | inactive | inactive |  | inactive | inactive |  | 
9 | N[C@@H](Cc1cc(I)c(Oc2cc(I)c(O)c(I)c2)c(I)c1)C(=O)O |  | inactive |  | inactive |  | inactive |  | inactive | inactive | inactive | inactive |  | inactive | inactive |  |  | inactive | inactive |  | 18.8 µM (active)
